Reference: PubChem BioAssay (EPA / NIEHS)
Values joined by “and” are separate entries in the source; they are usually repeats but may differ in a detail not shown here. Identical values can stand only once. Inconclusive results are not listed. Some structures have more than one record in an assay (separate samples or runs), and their calls can disagree. Active and inactive are the calls of the source. How the source made its calls, unless noted: active means hit-call score of the fitted dose curve at least 0.9, where 1 is the maximum; inactive means score below 0.9.

Legend:
[1] = IUF_NPC2c_oligodendrocyte_migration_120hr: Leibniz Research Institute for Environmental Medicine (IUF) 120-hour Neural Progenitor Cell Migration Assay for Oligodendrocyte Migration (NPC2c) (AID 2284297);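 further: O4-positive oligodendrocyte migration distance divided by radial glia migration distance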
Method in brief: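 Exposure runs 5 days from differentiation onset at 37C, seven concentrations plus solvent control, DMSO at most 0.1%, applied to primary hNPC spheres on laminin. After fixation, O4 immunostaining gives oligodendrocyte distance from the sphere core, relative to radial glia migration.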

[2] = IUF_NPC2a_radial_glia_migration_120hr: Leibniz Research Institute for Environmental Medicine (IUF) 120-hour Neural Progenitor Cell Migration Assay for Radial Glia Migration (NPC2a) (AID 2284298)
Method in brief: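 Migration distance in um, sphere core edge to migration-area edge, derived by nuclei-density algorithm from Hoechst images after 120 h compound exposure. Primary hNPC spheres differentiated on poly-D-lysine/laminin in N2 medium, 37C; medium half-replaced day 3.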

[3] = IUF_NPC2a_radial_glia_migration_72hr: Leibniz Research Institute for Environmental Medicine (IUF) 72-hour Neural Progenitor Cell Migration Assay for Radial Glia Migration (NPC2a) (AID 2284299)
Method in brief: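 Human fetal cortex (GW 16-19) neural progenitor spheres, 0.3 mm, plated on poly-D-lysine/laminin in N2 differentiation medium with compound from day 0. Radial glia migration distance (um, sphere core edge to migration edge) measured manually in four directions on 72 h brightfield images; well mean used.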

[4] = IUF_NPC2b_neuronal_migration_120hr: Leibniz Research Institute for Environmental Medicine (IUF) 120-hour Neural Progenitor Cell Migration Assay for Neuron Migration (NPC2b) (AID 2284300)
Method in brief: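 TUBB3-positive neurons are imaged after 120 h of differentiation, and their mean distance from the sphere edge is normalised to radial glia migration. Single 0.3 mm fetal hNPC spheres on poly-D-lysine/laminin received 7 compound concentrations, ≤0.1% DMSO, refreshed at day 3.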

[5] = IUF_NPC3_neuronal_differentiation_120hr: Leibniz Research Institute for Environmental Medicine (IUF) 120-hour Neuronal Differentiation Assay (NPC3) (AID 2284301)
Method in brief: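 Human fetal (GW 16-19) neural progenitor spheres (0.3 mm) plated on poly-D-lysine/laminin in N2 differentiation medium, exposed 120 h at 37C with half-medium renewal day 3; 7 concentrations. TUBB3+ cells as % of Hoechst nuclei, CNN-identified; DMSO baseline.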

[6] = IUF_NPC4_neurite_length_120hr: Leibniz Research Institute for Environmental Medicine (IUF) 120-hour Neuronal Morphology Assay for Neurite Length (NPC4) (AID 2284302)
Method in brief: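 Human fetal neural progenitor spheres (0.3 mm) plated on poly-D-lysine/laminin in N2 differentiation medium, exposed from day 0 for 120 h with half-medium refresh at day 3, 37C. Mean neurite length (um) of TUBB3-positive neurons from skeletonized immunostaining images; DMSO ≤0.1%.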

[7] = IUF_NPC5_oligodendrocyte_differentiation_120hr: Leibniz Research Institute for Environmental Medicine (IUF) 120-hour Oligodendrocyte Differentiation Assay (NPC5) (AID 2284304; active means hit-call score of the fitted dose curve at least 0.9, where 1 is the maximum;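 further: primary human fetal neural progenitor spheres plated to migrate and differentiate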)
Method in brief: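 Oligodendrocyte differentiation scored as O4-positive cells, found by CNN image analysis, as percent of Hoechst-stained nuclei in the migration area. Scoring followed 5 days of exposure of plated hNPC neurospheres differentiating in DMEM/F12 N2 medium at 37C, with compound refreshed at day 3.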

[8] = IUF_NPC4_neurite_area_120hr: Leibniz Research Institute for Environmental Medicine (IUF) 120-hour Neuronal Morphology Assay for Neurite Area (NPC4) (AID 2284305; active means hit-call score of the fitted dose curve at least 0.9, where 1 is the maximum)
Method in brief: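 Human fetal neural progenitor spheres (0.3 mm) plated on poly-D-lysine/laminin in N2 differentiation medium, exposed 120 h (7 concentrations, DMSO ≤0.1%, half-medium refresh day 3). Fixed, TUBB3 immunostained; mean neurite area per neuron by Omnisphero skeletonization.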

[9] = IUF_NPC2-5_cytotoxicity_72hr: Cytotoxicity Assessment at 72 hours in the Leibniz Research Institute for Environmental Medicine (IUF) Neural Progenitor Cell Migration and Differentiation Assay for Cytotoxicity (NPC2-5) (AID 2284306; active means hit-call score of the fitted dose curve at least 0.9, where 1 is the maximum;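 further: LDH release into supernatant measured by resorufin fluorescence marking membrane damage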)
Method in brief: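 Human fetal primary neural progenitor spheres (0.3 mm) plated on poly-D-lysine/laminin in N2 differentiation medium, exposed from day 0 at 37C. LDH-dependent resazurin-to-resorufin fluorescence in supernatant at 72 h; 7 concentrations, DMSO at most 0.1%.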

[10] = IUF_NPC2-5_cytotoxicity_120hr: Cytotoxicity Assessment at 120 hours in the Leibniz Research Institute for Environmental Medicine (IUF) Neural Progenitor Cell Migration and Differentiation Assay (NPC2-5) (AID 2284307; active means hit-call score of the fitted dose curve at least 0.9, where 1 is the maximum)
Method in brief: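 Membrane-integrity loss measured as LDH activity in medium supernatant via resazurin-to-resorufin fluorescence after 120 h exposure. hNPC spheres from GW 16-19 fetal cortex differentiated on poly-D-lysine/laminin, 37C, medium half-refreshed day 3; seven concentrations, DMSO max 0.1%.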

[11] = IUF_NPC2-5_cell_number_120hr: Cell Number Assessment at 120 hours in the Leibniz Research Institute for Environmental Medicine (IUF) Neural Progenitor Cell Migration and Differentiation Assay (NPC2-5) (AID 2284308);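 further: count of Hoechst-stained nuclei in migration zone around plated human neural progenitor spheres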
Method in brief: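 Counting of all Hoechst-stained nuclei in the migration area at 120 h, versus DMSO control. Primary hNPC spheres differentiated on poly-D-lysine/laminin in N2 medium at 37C, dosed from day 0 (7 concentrations, DMSO ≤0.1%), half-refed day 3.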

[12] = IUF_NPC2-5_viability_120hr: Viability Assessment at 120 hours in the Leibniz Research Institute for Environmental Medicine (IUF) Neural Progenitor Cell Migration and Differentiation Assay (NPC2-5) (AID 2284312)
Method in brief: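 Human fetal neural progenitor spheres (0.3 mm) plated on poly-D-lysine/laminin in N2 differentiation medium, exposed 120 h with half-medium refresh at day 3. Viability by alamar blue resazurin fluorescence; 7 concentrations, DMSO max 0.1%.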

[13] = read-out: Interleukin-10 (IL10), IL10 (gene 3586); assay: BSK_IMphg_IL10: BioMAP Diversity Plus: IMphg Assay for Interleukin-10 (IL10) Biomarker Activity (AID 2284294); details: primary human endothelial cells with macrophages
Method in brief: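 Human venular endothelial cells cocultured with macrophages, dosed 24 h; IL-10 measured by ELISA, activity relative to DMSO. Cytotoxicity assessed in parallel cultures by sulforhodamine B total-protein staining.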

[14] = BSK_IMphg_SRB.Mphg: Macrophage Viability Assessment in the BioMAP Diversity Plus: IMphg Assay (AID 2284295); details: primary human endothelial cells with macrophages
Method in brief: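 Venular endothelial cells co-cultured with macrophages, read 24 h after dosing. Total protein measured by 0.1% SRB staining after 10% TCA fixation, absorbance at 560 nm. Fitted in positive direction against DMSO baseline.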

[15] = read-out: Thrombomodulin, THBD (gene 7056); assay: BSK_LPS_Thrombomodulin: BioMAP Diversity Plus: LPS Assay for Thrombomodulin Biomarker Activity (AID 2284296); details: primary human HUVEC with PBMC
Method in brief: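 Human umbilical vein endothelial cells co-cultured with PBMC and stimulated with LPS; cell-surface thrombomodulin measured by ELISA 24 hours after compound. Gain or loss versus DMSO; cytotoxicity checked by SRB staining in parallel cultures.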

[16] = read-out: CD69, CD69 (gene 969); assay: BSK_LPS_CD69: BioMAP Diversity Plus: LPS Assay for CD69 Biomarker Activity (AID 2284303); details: primary human HUVEC with PBMC
Method in brief: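 Human umbilical vein endothelial cells co-cultured with PBMC under LPS stimulation, chemical exposure 24 h; cell-surface CD69 measured by ELISA and fitted in the positive direction versus DMSO.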

[17] = VALA_TUBHUV_Agonist_CellCount: Viability Assessment in the VALA Sciences human Umbilical Vein Endothelial Tubule Formation (TUBHUV) Agonism Assay (AID 2284309; active means hit-call score of the fitted dose curve at least 0.9, where 1 is the maximum)
Method in brief: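 HUVEC co-cultured 1:3 with HDF for 3 days in 10 ng/ml VEGF, then compounds added in VEGF medium for a further 3 days (72 h). Nuclear-stain/CD31 imaging cell count. Positive-direction fit versus 0.1% DMSO vehicle.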

[18] = VALA_TUBHUV_Antagonist_CellCount: Viability Assessment in the VALA Sciences human Umbilical Vein Endothelial Tubule Formation (TUBHUV) Antagonism Assay (AID 2284310; active means hit-call score of the fitted dose curve at least 0.9, where 1 is the maximum)
Method in brief: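 HUVEC co-cultured with HDF (1:3) 3 days in 10 ng/ml VEGF, then 3 days with compounds in VEGF medium. Fixed, nuclear stain and CD31 immunofluorescence, imaged; cell counts fitted versus 0.1% DMSO, loss of signal read as lower viability.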

[19] = VALA_MIGHUV2_Bcatenin: VALA Sciences human Umbilical Vein Endothelial Cell Migration (MIGHUV) Assay, Nuclear Translocation of beta-Catenin after Recovery (AID 2284315; active means hit-call score of the fitted dose curve at least 0.9, where 1 is the maximum)
Method in brief: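 HUVEC (4000 cells/well) scratch-wounded, dosed within 30 min over 6 concentrations in triplicate, recovered 24 h. After fixation, Hoechst and anti-beta-catenin immunofluorescence imaged for nuclear CTNB. Gain of signal versus 0.1% DMSO.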

[20] = VALA_MIGHUV2_WoundArea: VALA Sciences human Umbilical Vein Endothelial Cell Migration (MIGHUV) Assay, Area of Scratch Wound after Recovery (AID 2284316; active means hit-call score of the fitted dose curve at least 0.9, where 1 is the maximum)
Method in brief: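 HUVEC seeded at 9000 cells/well, scratched after 24 h; test chemical added within 30 min, 6-point concentration response in triplicate (0.1% DMSO vehicle). After 24 h wound recovery, cells fixed and Hoechst-stained nuclei in wound area imaged; Cytochalasin D reference control.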

Measured: AC50

CCOc1ccc(C(C)(C)COCc2cccc(Oc3ccccc3)c2)cc1
not listed: [13] | [14] | [15] | [16] | [17] | [18] | [19] | [20]
inactive: all other assays above

FC(F)(F)C(F)(C(F)(F)F)C(F)(F)C(F)(F)CC1CO1 (configuration not stated)
inactive: [13] | [14] | [15] | [16]

OCC(F)(F)OC(F)(F)C(F)(F)OC(F)(F)C(F)(F)OC(F)(F)F
active: [13] 45.9 µM and 42.6 µM | [14] 21 µM and 15.3 µM | [16] 6.46 µM
inactive: [15] | [16]

COC(=O)C(F)(F)C(F)(F)OC(F)(C(F)(F)F)C(F)(F)OC(F)=C(F)F (configuration not stated)
inactive: [13] | [14] | [15] | [16]

CC(O)C(F)(F)C(F)(F)F (configuration not stated)
inactive: [13] | [14] | [15] | [16]

O=C(O)C(F)(OC(F)(F)C(F)(F)C(F)(F)F)C(F)(F)F (configuration not stated)
inactive: [13] | [14] | [15] | [1] | [2] | [3] | [4] | [5] | [16] | [7] | [9] | [10] | [11] | [12]
active: [13] 673 nM and 652 nM | [14] 30 µM | [6] 0.342 µM | [8] 0.338 µM

OCC(F)(F)OC(F)(F)C(F)(F)OC(F)(F)C(F)(F)OC(F)(F)CO
active: [13] 30 µM | [15] 4.54 µM
inactive: [14] | [15] | [16]

C=CC(=O)OCC(F)(F)C(F)F
inactive: [14] | [16]
active: [13] 43.4 µM and 39.2 µM | [15] 30 µM and 39 µM | [16] 43.8 µM

Cc1ccc(N)cc1N
inactive: [17] | [18] | [19] | [20]

CCCCC(CC)COP(=O)(Oc1ccccc1)Oc1ccccc1 (configuration not stated)
not listed: [13] | [14] | [15] | [16] | [17] | [18] | [19] | [20]
inactive: all other assays above

OCC(F)(F)OC(F)(F)C(F)(F)OC(F)(F)CO
inactive: [13] | [14] | [15] | [16]

O=C(O)C(F)(F)C(F)(F)C(=O)O
inactive: [13] | [14] | [15] | [16]

CCCCOCCOP(=O)(OCCOCCCC)OCCOCCCC
inactive: [1] | [2] | [3] | [4] | [5] | [6] | [8] | [10] | [11] | [12]
active: [7] 3.24 µM
